# Source: PubChem
# EPAC2 antag: EPAC2 (human) antagonism | EPAC2 GEF exchange of Rap1B-BODIPY-GDP, fluorescence | 360,000 compounds, 0.18% hits | Q8WZA2 | Potency, µM (highest dose often 114 µM), for inactives: at the top dose activity, negative = inhibition, most hits filed as inhibitors; also: % is scaled to controls: 0 for no effect and ±100 for the full control effect; nearly all actives have a fitted effect of over 45% in size
# Target sequence (Q8WZA2 whole entry, looked up): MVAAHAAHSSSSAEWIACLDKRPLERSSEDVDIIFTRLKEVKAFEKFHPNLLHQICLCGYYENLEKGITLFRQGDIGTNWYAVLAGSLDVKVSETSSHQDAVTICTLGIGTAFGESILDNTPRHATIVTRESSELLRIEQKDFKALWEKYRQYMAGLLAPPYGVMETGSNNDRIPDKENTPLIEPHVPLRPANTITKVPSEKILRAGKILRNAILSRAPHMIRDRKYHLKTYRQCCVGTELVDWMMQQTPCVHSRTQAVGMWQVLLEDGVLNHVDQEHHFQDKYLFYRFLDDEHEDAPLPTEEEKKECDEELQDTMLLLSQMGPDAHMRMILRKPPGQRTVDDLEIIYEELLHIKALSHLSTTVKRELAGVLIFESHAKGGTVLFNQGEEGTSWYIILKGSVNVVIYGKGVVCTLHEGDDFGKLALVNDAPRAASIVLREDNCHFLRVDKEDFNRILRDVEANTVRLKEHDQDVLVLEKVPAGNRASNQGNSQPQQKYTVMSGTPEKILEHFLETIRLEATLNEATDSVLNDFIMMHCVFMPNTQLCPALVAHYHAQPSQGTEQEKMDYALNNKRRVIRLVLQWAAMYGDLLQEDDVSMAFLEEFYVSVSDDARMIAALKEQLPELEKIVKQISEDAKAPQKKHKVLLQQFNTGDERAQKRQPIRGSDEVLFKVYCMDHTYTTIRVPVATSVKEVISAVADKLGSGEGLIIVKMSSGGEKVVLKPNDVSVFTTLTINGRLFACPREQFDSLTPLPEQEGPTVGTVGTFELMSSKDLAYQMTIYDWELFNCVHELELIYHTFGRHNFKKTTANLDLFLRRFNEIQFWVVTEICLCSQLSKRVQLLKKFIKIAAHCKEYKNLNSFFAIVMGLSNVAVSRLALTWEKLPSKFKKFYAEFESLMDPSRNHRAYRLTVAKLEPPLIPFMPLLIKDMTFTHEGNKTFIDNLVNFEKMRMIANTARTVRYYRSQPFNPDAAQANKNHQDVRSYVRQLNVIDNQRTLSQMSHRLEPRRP
# USP1-UAF1 inh: blocks the human USP1/UAF1 deubiquitinase complex | recombinant USP1/UAF1, Ub-Rhodamine cleavage fluorescence | Potency, µM (highest dose often 57.1 µM), for the others: top-dose activity change, negative = inhibition, most hits filed as inhibitors | 390,000 compounds, 0.23% hits; also: % is scaled to controls: 0 for no effect and ±100 for the full control effect; nearly all actives have a fitted effect of over 60% in size
#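 1 nM enzyme complex + cpd, 15 min RT; start with Ub-Rho 150nM final; kinetic fluorescence ex 480/em 540, 6 reads q60 s. Buffer 50mM HEPES pH 7.8, 0.5mM EDTA, 0.1 mg/ml BSA, 1mM TCEP, 0.01% Tween-20.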
# EPAC1 antagonist: EPAC1 (human) antagonism | Potency, µM (top dose mostly 115 µM), inactives show at the top dose activity change, negative = inhibition, usual class: inhibitors | 360,000 compounds, 0.14% hits | O95398 | EPAC1 GEF assay, Rap1b-BODIPY-GDP exchange fluorescence | AID 720709;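 also: plate controls were vehicle for no effect and positive control for full effect; nearly all actives have a fitted effect of over 50% in size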
# EPAC2 agonist: EPAC2 (human) agonism. Potency, µM (top dose mostly 154 µM), without a hit: top-dose activation, hits mostly activators. 360,000 compounds, 0.079% hits. EPAC2 activation, biochemical qHTS; response scale: 100% = 6.5 mM cAMP response; also: nearly all actives have a fitted effect of over 50% in size
#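 In this primary screen, activation is scored as increased exchange of BODIPY-GDP from Rap1B by 100 nM EPAC2, with 50 uM GDP as competitor. Signal is normalized to the 6.5 mM cAMP agonist control.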
# EPAC1 agonist: EPAC1 (human) agonism | O95398 | EPAC1 agonist qHTS, biochemical assay; response scale: 100% = response to 6.5 mM cAMP | Potency, µM (series often up to 154 µM), inactives show top-dose activation, hits mostly activators | 360,000 compounds, 0.073% hits | AID 720707; also: nearly all actives have a fitted effect of over 60% in size
#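 Nucleotide exchange assay: 100 nM EPAC1 with 250 nM Rap1B loaded with BODIPY-GDP and 50 uM GDP, room temperature. Fluorescence (480/540 nm) read every 5 min for 30 min; signal change normalized to 6.5 mM cAMP as full agonist.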
# VDR inhibitor: blocks the human vitamin D receptor. P11473. VDR-SRC2-3 peptide fluorescence polarization, 2 h. Potency, µM, for the others: max response, negative = inhibition, actives largely listed as inhibitors. 400,000 compounds, 0.93% hits; also: % is scaled to controls: 0 for no effect and ±100 for the full control effect
#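 Signal is fluorescence polarization, reporting how far test compounds block the interaction of VDR with the SRC2-3 coregulator peptide after a 2 h room-temperature incubation.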
# * hit, by the source's call; u = inconclusive; x = no result given. Shown are actives, neighbours in structure and some others; about 1.2% of the full set was active somewhere. Calls follow the shape of the dose curve; as a rule, active = well fitted curve in the direction sought with a large enough effect; inconclusive = small, poorly fitted or top-dose-only effect, or another doubt; inactive = no such curve, though single readings can be large; an effect the other way counts as inactive or inconclusive. Potency is read from the fitted curve at half-maximal effect.
SMILES,EPAC2 antag,USP1-UAF1 inh,EPAC1 antagonist,EPAC2 agonist,EPAC1 agonist,VDR inhibitor
CN(C)c1ccc(-c2cncnc2-n2ccnc2)cc1,x,x,x,x,x,45µM*
Cn1sc(=O)n(Cc2ccccc2)c1=O,x,x,x,x,x,5µM*
O=C(O)c1cccc(S(=O)(=O)Nc2ccc3oc(=O)sc3c2)c1,-11%,-1%,-24%,-2%,-8%,89µM*
O=C(NC1CCCC1)C(c1ccc(Cl)cc1)N1CCc2ccccc21 (stereo unspecified),-7%,-12%,-9%,-1%,-8%,89µM*
Cc1ccc(C)c(S(=O)(=O)N2CCN(C(=O)/C=C/c3ccco3)CC2)c1,4%,u,u,6%,1%,89µM*
O=c1c(CCc2ccccc2)nc2cnc(Nc3ccccc3)nc2n1Cc1cccs1,x,x,x,x,x,-9%
Cc1ccc(C(=O)CSc2nnc(-c3ccco3)n2C)cc1,2%,2%,2%,10%,4%,50µM*
O=S(=O)(Cc1ccccc1)N1CCN(c2nc(-c3cccs3)nc3ccccc23)CC1,x,x,x,x,x,2%
COC(=O)c1cc(C)nc(Sc2ccccc2N)n1,3%,-26%,18%,-3%,-8%,5µM*
CC1=C(C)CS(=O)N(c2ccc(S(N)(=O)=O)cc2)C1 (stereo unspecified),3%,-10%,3%,8%,5%,7.9µM*
O=C1CC(=O)N(Cc2ccco2)C(=S)N1,14%,-23%,45µM*,5%,4%,u
O=C(c1cnccn1)N1CCC2(CCCN(c3ncccn3)C2)CC1,x,x,x,x,x,-12%
N#CCC(=O)NN,x,x,x,x,x,5%
CCN(CC)c1ccc(N=C2C=CC(=O)C=C2NC(C)=O)cc1,-3%,-7%,-13%,5%,15%,71µM*
CC(C)C[C@H]1COCCS(=O)(=O)N1Cc1cccc(Cl)c1,u,-16%,-20%,7%,-22%,-7%
Cc1cc(C)nc(SC(C(=O)O)c2ccccc2)n1 (stereo unspecified),-28%,4%,-7%,1%,-3%,14%
CCC(=O)OC1(C)C(=O)C2=COC(c3ccc(OC)cc3)=CC2=C(Br)C1=O (stereo unspecified),11%,35µM*,u,26%,13%,u
CCC(C)C(NC(=O)OC(C)(C)C)C(=O)NC1COC2CC(n3cc(C)c(=O)[nH]c3=O)OC12 (stereo unspecified),x,x,x,x,x,-14%
O=C(OCn1ncc(Br)c(Br)c1=O)c1ccccc1Cl,-25%,-26%,u,1%,-11%,22µM*
Cc1ccccc1-c1cc(N2CCNCC2)ncn1,x,x,x,x,x,45µM*
CC(=O)C1=C(C)N=c2s/c(=C/c3ccc4c(c3)OCO4)c(=O)n2C1c1ccc(N(C)C)cc1 (stereo unspecified),1%,-15%,0%,6%,-2%,32µM*
Cc1ccc(NS(=O)(=O)c2cc([N+](=O)[O-])ccc2NNC(=S)Nc2cccc(Cl)c2)c(C)c1,50µM*,u,50µM*,-16%,-18%,-29%
Cc1nc(SCC(=O)c2cccc([N+](=O)[O-])c2)n[nH]1,-5%,-20%,-2%,5%,2%,25µM*
CC(C)OC1(c2ccccc2)OC(=O)c2ccccc21 (stereo unspecified),35µM*,-26%,-16%,-11%,-4%,3%
CC(C)[C@H](NC(=O)[C@H](CCCCN)NC(=O)[C@@H](NC(=O)[C@@H]1CCCN1C(=O)[C@H](CCCN=C(N)N)NC(=O)[C@H](CCCN=C(N)N)NC(=O)[C@H](CCCCN)NC(=O)[C@H](CCCCN)NC(=O)CNC(=O)[C@@H](NC(=O)[C@@H]1CCCN1C(=O)[C@@H](N)CCCCN)C(C)C)C(C)C)C(=O)N[C@@H](Cc1ccc(O)cc1)C(=O)N1CCC[C@H]1C(=O)O,x,x,x,x,x,-2%
SMILES,EPAC2 antag,USP1-UAF1 inh,EPAC1 antagonist,EPAC2 agonist,EPAC1 agonist,VDR inhibitor
CCc1ccc(NC2=CC(=O)C(=O)c3ccccc32)cc1,-8%,28µM*,-23%,0%,-40%,u
C/C(=N\NC(N)=O)C1CC(CC(C)C)C(=O)O1 (stereo unspecified),-2%,-6%,-2%,7%,5%,-9%
COc1ccc2c(c1)O[C@@H](c1ccc3c(c1)OCO3)[C@H](OC(=O)NCCOc1ccccc1)C2=O,x,x,x,x,x,-1%
N#CC1=C2SCN(Cc3ccco3)CN2C(=O)CC1c1cccc2ccccc12 (stereo unspecified),-9%,-10%,-8%,-12%,2%,u
Cc1ccc(C(=O)N2CCN(c3ccccc3)CC2)cc1S(=O)(=O)N1CCOCC1,-6%,5%,56µM*,2%,-8%,-21%
CC1(C)c2ccccc2N(CC(N)=O)C12C=Cc1ccccc1O2 (stereo unspecified),18µM*,-7%,-18%,-1%,-8%,u
O=C(O)CN1C(=O)/C(=C\c2cccc(OCc3ccccc3F)c2)SC1=S,89µM*,-18%,u,0%,6%,u
CCc1sc(-c2cc3cccc(OC)c3oc2=O)nc1-c1ccccc1,x,x,x,x,x,1%
O=Cc1cn(-c2ccccc2)nc1-c1ccc(F)cc1,25%,-16%,-14%,0%,-1%,-3%
c1cn(-c2ncnc3ccc(-c4ccoc4)cc23)cn1,x,x,x,x,x,32µM*
O=C(Nc1ccc(Nc2ccccc2)cc1)C(Cl)Cl,-3%,-27%,-30%,9%,-9%,5%
CCCCCCCCCCCCC/C=C/[C@@H](O)[C@H](CO)NCCCCCCCC,x,x,x,x,x,-2%
CCOc1c(Cl)cc(CNc2ccc(N3CCCC3)cc2)cc1OC,-12%,-33%,-8%,5%,-12%,14µM*
CCOC(=O)C1=C(C)N=c2s/c(=C\c3ccc(C(=O)O)cc3)c(=O)n2C1c1ccc(OC)cc1OC (stereo unspecified),u,-23%,u,-6%,2%,u
O=C1C=CC(=O)N1c1ccc2c(c1)C(NC(=O)C(F)(F)F)c1ccccc1-2 (stereo unspecified),-2%,-12%,8%,-2%,-9%,45µM*
Cc1ccc(NC(=O)CCS(=O)(=O)c2ccc(Br)cc2)nc1,-7%,-1%,9%,-8%,5%,50µM*
CC(C)CCNC(=O)Cn1c(SCc2cccc(F)c2)nc2ccncc21,x,x,x,x,x,-11%
